Tests used:
[1] = target: Ribosomal protein S6 kinase alpha-6 (Homo sapiens) (UniProt Q9UK32); details: at 1 µM;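 note: each value is a mean inhibition of RSK4 from a GSK PKIS panel screen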
[2] = target: T1, Serine/threonine-protein kinase Sgk1 (Homo sapiens) (UniProt O00141); details: at 0.1 µM
T1 sequence (whole entry): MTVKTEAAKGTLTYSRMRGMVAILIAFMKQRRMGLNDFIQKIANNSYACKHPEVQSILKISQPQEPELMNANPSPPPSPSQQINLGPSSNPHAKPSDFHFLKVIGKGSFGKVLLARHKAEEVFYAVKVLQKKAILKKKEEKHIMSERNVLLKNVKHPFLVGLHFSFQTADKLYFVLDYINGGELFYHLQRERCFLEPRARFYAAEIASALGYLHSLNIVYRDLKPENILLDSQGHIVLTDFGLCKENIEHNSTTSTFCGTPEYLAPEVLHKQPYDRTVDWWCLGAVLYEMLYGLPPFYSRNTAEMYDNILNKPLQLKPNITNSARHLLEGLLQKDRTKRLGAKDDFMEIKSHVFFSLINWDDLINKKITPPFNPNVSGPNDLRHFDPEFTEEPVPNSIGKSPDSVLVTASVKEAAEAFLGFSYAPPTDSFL

[3] = target: T1, Serine/threonine-protein kinase Sgk1 (Homo sapiens); details: at 1 µM
[4] = target: T2, Serine/threonine-protein kinase Sgk2 (Homo sapiens) (UniProt Q9HBY8); details: at 0.1 µM
T2 sequence (whole entry): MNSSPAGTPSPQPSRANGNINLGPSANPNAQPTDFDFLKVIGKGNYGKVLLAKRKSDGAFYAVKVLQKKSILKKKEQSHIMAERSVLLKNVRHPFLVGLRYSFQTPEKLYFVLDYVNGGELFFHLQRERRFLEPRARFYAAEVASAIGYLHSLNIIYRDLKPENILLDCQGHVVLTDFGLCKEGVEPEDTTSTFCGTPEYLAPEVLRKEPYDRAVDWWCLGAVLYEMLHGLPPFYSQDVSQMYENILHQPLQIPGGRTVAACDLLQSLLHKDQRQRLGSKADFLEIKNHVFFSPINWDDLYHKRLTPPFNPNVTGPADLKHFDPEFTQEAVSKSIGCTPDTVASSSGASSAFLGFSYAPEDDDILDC

[5] = target: T2, Serine/threonine-protein kinase Sgk2 (Homo sapiens); details: at 1 µM
[6] = target: T3, Serine/threonine-protein kinase Sgk3 (Homo sapiens) (UniProt Q96BR1); details: at 0.1 µM
T3 sequence (whole entry): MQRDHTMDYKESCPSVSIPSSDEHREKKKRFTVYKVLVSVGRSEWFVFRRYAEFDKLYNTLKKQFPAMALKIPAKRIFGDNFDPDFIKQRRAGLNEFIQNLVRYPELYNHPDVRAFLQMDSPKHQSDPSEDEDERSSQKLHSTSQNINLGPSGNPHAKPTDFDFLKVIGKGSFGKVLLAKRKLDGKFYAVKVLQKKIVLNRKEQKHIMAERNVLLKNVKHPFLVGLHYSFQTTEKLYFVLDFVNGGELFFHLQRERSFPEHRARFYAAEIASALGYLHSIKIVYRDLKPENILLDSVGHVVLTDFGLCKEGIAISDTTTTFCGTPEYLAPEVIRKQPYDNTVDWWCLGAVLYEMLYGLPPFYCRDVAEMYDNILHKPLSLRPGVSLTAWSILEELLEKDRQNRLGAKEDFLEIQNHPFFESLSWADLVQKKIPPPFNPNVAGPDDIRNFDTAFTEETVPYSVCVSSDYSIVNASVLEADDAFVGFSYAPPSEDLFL

[7] = target: T3, Serine/threonine-protein kinase Sgk3 (Homo sapiens); details: at 1 µM
[8] = target: 5'-AMP-activated protein kinase catalytic subunit alpha-1 (Homo sapiens) (UniProt Q13131); details: at 0.1 µM
[9] = target: 5'-AMP-activated protein kinase catalytic subunit alpha-1 (Homo sapiens) (UniProt Q13131); details: at 1 µM
[10] = target: 5'-AMP-activated protein kinase catalytic subunit alpha-2 (Homo sapiens) (UniProt P54646); details: at 0.1 µM
[11] = target: 5'-AMP-activated protein kinase catalytic subunit alpha-2 (Homo sapiens) (UniProt P54646); details: at 1 µM
[12] = target: T4, NUAK family SNF1-like kinase 1 (Homo sapiens) (UniProt O60285); details: at 0.1 µM
T4 sequence (whole entry): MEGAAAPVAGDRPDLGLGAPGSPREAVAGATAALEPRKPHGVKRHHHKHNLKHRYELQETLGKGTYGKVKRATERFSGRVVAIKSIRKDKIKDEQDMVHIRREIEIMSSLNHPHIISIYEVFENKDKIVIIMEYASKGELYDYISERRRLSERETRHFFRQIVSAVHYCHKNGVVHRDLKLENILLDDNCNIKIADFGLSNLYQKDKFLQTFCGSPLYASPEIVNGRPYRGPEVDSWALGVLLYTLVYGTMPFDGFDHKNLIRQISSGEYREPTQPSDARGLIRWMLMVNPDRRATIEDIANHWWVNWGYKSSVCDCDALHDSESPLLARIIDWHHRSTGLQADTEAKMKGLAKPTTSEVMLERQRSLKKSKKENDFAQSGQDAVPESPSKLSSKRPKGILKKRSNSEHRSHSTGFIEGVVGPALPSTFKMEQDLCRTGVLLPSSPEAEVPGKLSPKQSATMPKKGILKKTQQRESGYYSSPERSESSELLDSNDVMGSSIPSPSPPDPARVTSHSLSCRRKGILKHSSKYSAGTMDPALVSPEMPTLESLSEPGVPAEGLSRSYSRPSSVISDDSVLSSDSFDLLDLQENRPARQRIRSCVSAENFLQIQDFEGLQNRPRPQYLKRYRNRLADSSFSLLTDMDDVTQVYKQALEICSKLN

[13] = target: T4, NUAK family SNF1-like kinase 1 (Homo sapiens); details: at 1 µM
[14] = target: T5, Serine/threonine-protein kinase BRSK1 (Homo sapiens) (UniProt Q8TDC3); details: at 0.1 µM
T5 sequence (whole entry): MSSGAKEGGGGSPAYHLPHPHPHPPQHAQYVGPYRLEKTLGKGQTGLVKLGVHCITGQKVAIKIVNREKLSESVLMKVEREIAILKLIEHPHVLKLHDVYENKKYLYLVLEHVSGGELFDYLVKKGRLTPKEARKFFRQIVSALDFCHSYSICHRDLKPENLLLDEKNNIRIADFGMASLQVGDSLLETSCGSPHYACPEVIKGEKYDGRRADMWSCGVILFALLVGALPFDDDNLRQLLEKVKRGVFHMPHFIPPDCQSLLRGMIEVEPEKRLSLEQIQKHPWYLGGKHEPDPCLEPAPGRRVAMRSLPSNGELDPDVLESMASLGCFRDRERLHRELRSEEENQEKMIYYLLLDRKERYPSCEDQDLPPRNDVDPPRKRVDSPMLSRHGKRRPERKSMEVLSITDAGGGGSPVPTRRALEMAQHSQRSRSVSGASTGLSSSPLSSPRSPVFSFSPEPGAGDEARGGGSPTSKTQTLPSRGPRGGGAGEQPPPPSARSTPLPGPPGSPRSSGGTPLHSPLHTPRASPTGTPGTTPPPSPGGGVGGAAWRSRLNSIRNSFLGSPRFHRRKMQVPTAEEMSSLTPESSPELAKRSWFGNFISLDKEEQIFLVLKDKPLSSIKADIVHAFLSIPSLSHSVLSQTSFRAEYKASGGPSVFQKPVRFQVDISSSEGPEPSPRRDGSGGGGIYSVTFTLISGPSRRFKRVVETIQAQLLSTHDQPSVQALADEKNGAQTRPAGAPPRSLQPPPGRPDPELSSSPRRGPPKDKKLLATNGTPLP

[15] = target: T5, Serine/threonine-protein kinase BRSK1 (Homo sapiens); details: at 1 µM
[16] = target: T6, Serine/threonine-protein kinase BRSK2 (Homo sapiens) (UniProt Q8IWQ3); details: at 0.1 µM
T6 sequence (whole entry): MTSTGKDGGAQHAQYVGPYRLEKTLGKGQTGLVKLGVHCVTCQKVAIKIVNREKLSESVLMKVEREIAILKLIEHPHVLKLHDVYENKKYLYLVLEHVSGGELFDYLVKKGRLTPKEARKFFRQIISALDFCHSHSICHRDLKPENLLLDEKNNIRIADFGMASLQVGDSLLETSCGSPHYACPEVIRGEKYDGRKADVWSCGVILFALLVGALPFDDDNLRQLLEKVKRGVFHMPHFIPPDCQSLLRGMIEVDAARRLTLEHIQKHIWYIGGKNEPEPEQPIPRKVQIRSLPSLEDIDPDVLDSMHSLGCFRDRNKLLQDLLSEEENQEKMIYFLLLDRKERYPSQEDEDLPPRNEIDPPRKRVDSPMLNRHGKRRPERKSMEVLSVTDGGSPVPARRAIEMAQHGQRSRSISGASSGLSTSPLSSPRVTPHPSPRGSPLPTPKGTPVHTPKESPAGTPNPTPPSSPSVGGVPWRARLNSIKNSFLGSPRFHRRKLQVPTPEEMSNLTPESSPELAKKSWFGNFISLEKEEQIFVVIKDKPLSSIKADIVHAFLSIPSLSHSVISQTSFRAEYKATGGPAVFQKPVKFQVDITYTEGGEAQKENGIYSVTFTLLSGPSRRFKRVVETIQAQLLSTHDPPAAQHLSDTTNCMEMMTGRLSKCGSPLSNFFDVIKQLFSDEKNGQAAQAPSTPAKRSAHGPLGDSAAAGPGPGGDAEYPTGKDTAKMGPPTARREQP

[17] = target: T6, Serine/threonine-protein kinase BRSK2 (Homo sapiens); details: at 1 µM
[18] = target: Calcium/calmodulin-dependent protein kinase type 1D (Homo sapiens) (UniProt Q8IU85); details: at 0.1 µM
[19] = target: Calcium/calmodulin-dependent protein kinase type 1D (Homo sapiens) (UniProt Q8IU85); details: at 1 µM
[20] = target: Calcium/calmodulin-dependent protein kinase type II subunit alpha (Homo sapiens) (UniProt Q9UQM7); details: at 0.1 µM;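 note: reported values are averages (mean inhibition of CAMK2A)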
Sequence of Calcium/calmodulin-dependent protein kinase type II subunit alpha (Homo sapiens) (Q9UQM7 whole entry): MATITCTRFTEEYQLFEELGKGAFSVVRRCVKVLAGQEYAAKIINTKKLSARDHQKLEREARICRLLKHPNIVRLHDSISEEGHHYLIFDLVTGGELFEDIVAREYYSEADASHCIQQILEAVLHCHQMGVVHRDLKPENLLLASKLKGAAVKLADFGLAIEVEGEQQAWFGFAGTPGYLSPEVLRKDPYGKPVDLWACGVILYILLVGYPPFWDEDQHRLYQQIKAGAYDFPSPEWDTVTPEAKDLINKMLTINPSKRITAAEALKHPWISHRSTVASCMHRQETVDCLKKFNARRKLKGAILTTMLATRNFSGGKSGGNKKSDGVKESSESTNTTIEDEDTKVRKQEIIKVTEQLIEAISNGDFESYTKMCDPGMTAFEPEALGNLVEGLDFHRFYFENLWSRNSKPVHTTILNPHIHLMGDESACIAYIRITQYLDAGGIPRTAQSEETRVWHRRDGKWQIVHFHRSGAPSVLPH

Sequence of Calcium/calmodulin-dependent protein kinase type 1D (Homo sapiens) (Q8IU85 whole entry, looked up): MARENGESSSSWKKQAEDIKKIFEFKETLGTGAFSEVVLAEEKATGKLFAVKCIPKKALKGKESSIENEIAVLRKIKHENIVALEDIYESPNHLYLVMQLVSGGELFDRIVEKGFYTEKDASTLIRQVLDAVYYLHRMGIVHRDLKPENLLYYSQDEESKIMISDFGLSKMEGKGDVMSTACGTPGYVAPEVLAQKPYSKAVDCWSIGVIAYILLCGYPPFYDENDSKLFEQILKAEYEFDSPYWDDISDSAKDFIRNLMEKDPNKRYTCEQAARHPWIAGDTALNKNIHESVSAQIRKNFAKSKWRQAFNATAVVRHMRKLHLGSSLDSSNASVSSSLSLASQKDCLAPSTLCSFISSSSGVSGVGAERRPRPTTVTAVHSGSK
Sequence of 5'-AMP-activated protein kinase catalytic subunit alpha-2 (Homo sapiens) (P54646 whole entry, looked up): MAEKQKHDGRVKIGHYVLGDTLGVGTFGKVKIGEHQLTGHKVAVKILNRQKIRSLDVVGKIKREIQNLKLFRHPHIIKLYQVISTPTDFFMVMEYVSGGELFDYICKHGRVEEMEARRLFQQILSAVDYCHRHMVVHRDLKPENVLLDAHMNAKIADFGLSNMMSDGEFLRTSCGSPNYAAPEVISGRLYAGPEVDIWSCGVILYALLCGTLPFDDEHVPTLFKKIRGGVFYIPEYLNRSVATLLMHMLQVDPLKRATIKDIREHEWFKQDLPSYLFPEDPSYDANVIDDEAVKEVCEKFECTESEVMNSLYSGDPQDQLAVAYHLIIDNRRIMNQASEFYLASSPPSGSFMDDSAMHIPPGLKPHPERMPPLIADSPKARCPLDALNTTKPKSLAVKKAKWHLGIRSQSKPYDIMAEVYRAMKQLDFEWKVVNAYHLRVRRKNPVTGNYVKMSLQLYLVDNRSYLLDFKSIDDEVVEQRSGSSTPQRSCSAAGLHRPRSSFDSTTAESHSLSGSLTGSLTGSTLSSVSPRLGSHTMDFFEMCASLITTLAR
Sequence of 5'-AMP-activated protein kinase catalytic subunit alpha-1 (Homo sapiens) (Q13131 whole entry, looked up): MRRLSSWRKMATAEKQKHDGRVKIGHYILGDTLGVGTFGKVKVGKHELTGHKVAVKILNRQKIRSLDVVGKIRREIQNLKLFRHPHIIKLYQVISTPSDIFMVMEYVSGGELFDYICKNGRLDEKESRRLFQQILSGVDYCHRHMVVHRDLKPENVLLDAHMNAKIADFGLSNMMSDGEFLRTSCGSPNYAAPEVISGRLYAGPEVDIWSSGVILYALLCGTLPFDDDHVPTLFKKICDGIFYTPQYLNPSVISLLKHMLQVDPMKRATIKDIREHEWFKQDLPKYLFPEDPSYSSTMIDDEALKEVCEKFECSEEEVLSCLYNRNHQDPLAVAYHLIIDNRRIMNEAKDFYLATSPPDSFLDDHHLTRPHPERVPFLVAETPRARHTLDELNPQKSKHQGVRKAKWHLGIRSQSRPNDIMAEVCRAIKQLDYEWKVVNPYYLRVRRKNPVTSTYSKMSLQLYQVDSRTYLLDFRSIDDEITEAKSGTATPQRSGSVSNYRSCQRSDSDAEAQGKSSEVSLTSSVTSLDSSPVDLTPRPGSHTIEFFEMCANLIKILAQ
Sequence of Ribosomal protein S6 kinase alpha-6 (Homo sapiens) (Q9UK32 whole entry): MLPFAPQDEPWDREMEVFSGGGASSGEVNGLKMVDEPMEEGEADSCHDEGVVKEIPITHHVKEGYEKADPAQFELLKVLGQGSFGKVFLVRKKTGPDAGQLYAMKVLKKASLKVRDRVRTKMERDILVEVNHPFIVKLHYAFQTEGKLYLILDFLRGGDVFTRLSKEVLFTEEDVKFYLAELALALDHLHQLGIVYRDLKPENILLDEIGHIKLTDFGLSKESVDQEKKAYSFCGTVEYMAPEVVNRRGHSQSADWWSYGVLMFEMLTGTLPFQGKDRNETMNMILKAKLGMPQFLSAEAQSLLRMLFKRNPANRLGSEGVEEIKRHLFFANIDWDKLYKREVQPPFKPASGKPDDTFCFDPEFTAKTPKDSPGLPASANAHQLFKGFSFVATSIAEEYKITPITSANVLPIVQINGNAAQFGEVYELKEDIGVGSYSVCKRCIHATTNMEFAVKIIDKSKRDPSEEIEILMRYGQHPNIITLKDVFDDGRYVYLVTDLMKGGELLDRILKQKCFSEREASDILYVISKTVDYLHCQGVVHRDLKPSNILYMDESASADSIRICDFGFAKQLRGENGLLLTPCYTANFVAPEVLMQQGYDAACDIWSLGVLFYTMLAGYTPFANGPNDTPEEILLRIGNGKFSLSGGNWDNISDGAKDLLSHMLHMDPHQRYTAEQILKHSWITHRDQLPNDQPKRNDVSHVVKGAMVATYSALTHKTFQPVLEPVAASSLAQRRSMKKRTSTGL

| Compound | inhibition [1] | inhibition [2] | inhibition [3] | inhibition [4] | inhibition [5] | inhibition [6] | inhibition [7] | inhibition [8] | inhibition [9] | inhibition [10] | inhibition [11] | inhibition [12] | inhibition [13] | inhibition [14] | inhibition [15] | inhibition [16] | inhibition [17] | inhibition [18] | inhibition [19] | inhibition [20] |
| --- | --- | --- | --- | --- | --- | --- | --- | --- | --- | --- | --- | --- | --- | --- | --- | --- | --- | --- | --- | --- |
| CCc1cccc(NC(=O)Nc2ccc(Oc3ccc4nc(NC(=O)OC)[nH]c4c3)cc2)c1 | 1.25% | 0.38% | 1.59% | 3.74% | -0.81% | 5.12% | 3.61% | 1.46% | 0.41% | -5.13% | -0.72% | 1.37% | 4.18% | 0.6% | 0.32% | 3.12% | 5.96% | 0.1% | 1.18% | 4.24% |
| CCn1c(-c2nonc2N)nc2ccncc21 | 1.11% | 0.13% | 1.04% | 2.07% | -2.06% | 0.78% | 0.08% | 2.35% | 0.79% | -1.16% | 4.28% | 1.84% | 4.31% | 1.52% | 2.23% | 1.34% | 0.91% | 1.15% | 1.59% | 3.93% |
| Nc1ncnc2occ(-c3ccc(NC(=O)Nc4cc(C(F)(F)F)cc(C(F)(F)F)c4)cc3)c12 | 5.35% | -0.37% | 1.38% | 2.27% | 2.02% | 0.27% | -0.52% | 1.68% | 0.27% | -0.39% | 4.79% | 1.19% | 2.22% | 1.78% | 3.44% | 1.11% | 0.11% | 1.67% | 4.38% | 3.17% |
| O=C1Nc2ccc(C(=O)c3ccco3)cc2C1=Cc1cc(Cl)c(O)c(Cl)c1 | 12% | 1.08% | 5.11% | 1.59% | 3.35% | 1.55% | 2.25% | 4.48% | 21.4% | 3.01% | 10.8% | 2.94% | 10.8% | 1.94% | 8.43% | 3.02% | 13.1% | -0.26% | 0.48% | 3.4% |
| CC1=C(C(=O)Nc2ccc3[nH]ncc3c2)C(c2ccc3ccccc3c2)CC(=O)N1 (stereo not given) | 7.45% | 2.12% | 7.38% | 3% | 16.6% | 1.33% | 10.3% | 7.34% | 41% | 2.46% | 11.5% | 7.78% | 43.5% | 1.91% | 20.8% | 3.96% | 31.3% | -0.51% | 0.49% | -0.08% |

From ChEMBL document CHEMBL1961873, “Compounds: GSK PKIS; Assays: Nanosyn kinase panel” (2012)
